# Data: the supplement of paper PMC8728848
# The full list was thinned out, with the strongest signals kept by preference.
# B1: FliD (Clostridium difficile) (protein)
# chain: MSSISPVRVTGLSGNFDMEGIIEASMIRDKEKVNKAKQDQQIVKWKQEIYRDIIKESKNLYDKYLNGDSPNSITNKKAYSATRITSSDESIIVAKGSAGAEKINYQFAVSQMAEPAKVTIKLNSSDPIVQQFPPNASGASSLNIGGVNIPISEQDTTSTIVSKINSLCADNDIRASYSEMTGELIISRKQTGSSSDIDLKVIGNDSLAGQIASDNGITFTTDASGTKSAVVYGKNLEADVTDDQGRVTHISKEQNSFKIDNIDYNVNSKGSAKLVSVTDTEEATKNMKAFVDDYNALMDKVYGLVTTKKSKDYPPLTDEQKDDMTTEEIEKWEKKAKEGILRNDDELRAFVEDIQSMFFGDADTIIALRKLGISEHENYNKKGQISFNADTFSKALIDDSDKVYKALAGYSSNYDDKGMFEKLKKIVFEYSGSSASKLTKKAGMENSSSASQNVYSKQIAEQERNISRLVEKMNDKEKRLYAKYSALESLLNKYSSQMNYFSQAQGN
# Legend:
# Test in all cases: glycan array binding signal (z-score within array); higher = stronger binding
# Conditions in all cases: glycan notation: IUPAC condensed, linker removed
# [1] = biological target: Fuc(a1-2)Gal(b1-3)[Fuc(a1-4)]GlcNAc(b1-2)Man(a1-3)[Fuc(a1-2)Gal(b1-3)[Fuc(a1-4)]GlcNAc(b1-2)Man(a1-6)]Man(b1-4)GlcNAc(b1-4)[Fuc(a1-6)]GlcNAc(b1-4)[Fuc(a1-6)]GlcNAc
# Procedure, shortened: (§1)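 The binding signal is a Z-score computed within each array. Data were drawn from 3228 arrays in the Consortium for Functional Glycomics database, restricted to those with a known protein sequence. Scores were averaged over arrays of the same protein sequence at different concentrations or buffers, and over linkers, and negative values can be taken as non-binding.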
# [2] = biological target: Fuc(a1-2)Gal(b1-4)[Fuc(a1-3)]GlcNAc(b1-2)Man(a1-3)[Fuc(a1-2)Gal(b1-4)[Fuc(a1-3)]GlcNAc(b1-2)Man(a1-6)]Man(b1-4)GlcNAc(b1-4)[Fuc(a1-6)]GlcNAc
# Procedure, shortened: as §1
# [3] = biological target: Fuc(a1-2)[Gal(a1-3)]Gal(b1-3)GlcNAc
# Procedure, shortened: as §1
# [4] = biological target: Fuc(a1-2)[GalNAc(a1-3)]Gal(b1-4)GlcNAc
# Procedure, shortened: as §1
# [5] = biological target: Fuc(a1-3)[Gal(b1-4)]GlcNAc(b1-2)Man(a1-3)[Fuc(a1-3)[Gal(b1-4)]GlcNAc(b1-2)Man(a1-6)]Man(b1-4)GlcNAc(b1-4)GlcNAc
# Procedure, shortened: as §1
# Gal(a1-3)Gal(b1-3)GlcNAc = biological target: Gal(a1-3)Gal(b1-3)GlcNAc
# Procedure, shortened: as §1
# [6] = biological target: Gal(a1-3)Gal(b1-4)GlcNAc(b1-2)Man
# Procedure, shortened: as §1
# Gal(a1-4)Gal(b1-4)GlcNAc = biological target: Gal(a1-4)Gal(b1-4)GlcNAc
# Procedure, shortened: as §1
# Gal(a1-4)GlcNAc = biological target: Gal(a1-4)GlcNAc
# Procedure, shortened: as §1
# Gal(b1-2)Gal = biological target: Gal(b1-2)Gal
# Procedure, shortened: as §1
# Gal(b1-3)Gal = biological target: Gal(b1-3)Gal
# Procedure, shortened: as §1
# Gal(b1-3)Gal(b1-4)GlcNAc = biological target: Gal(b1-3)Gal(b1-4)GlcNAc
# Procedure, shortened: as §1
# [7] = biological target: Gal(b1-3)GlcNAc(a1-6)Gal(b1-4)GlcNAc
# Procedure, shortened: as §1
# [8] = biological target: Gal(b1-3)GlcNAc(b1-2)Man(a1-3)[Gal(b1-3)GlcNAc(b1-2)Man(a1-6)]Man(b1-4)GlcNAc(b1-4)[Fuc(a1-6)]GlcNAc
# Procedure, shortened: as §1
# [9] = biological target: Gal(b1-3)GlcNAc(b1-6)Gal(b1-4)GlcNAc
# Procedure, shortened: as §1
# [10] = biological target: Gal(b1-4)GlcNAc(b1-2)Man(a1-6)Man(b1-4)GlcNAc(b1-4)GlcNAc
# Procedure, shortened: as §1
# [11] = biological target: Gal(b1-4)GlcNAc(b1-2)[Gal(b1-4)GlcNAc(b1-4)]Man(a1-3)[Gal(b1-4)GlcNAc(b1-2)Man(a1-6)]Man(b1-4)GlcNAc(b1-4)GlcNAc
# Procedure, shortened: as §1
# [12] = biological target: Gal(b1-4)GlcNAc(b1-2)[Gal(b1-4)GlcNAc(b1-6)]Man(a1-6)[Gal(b1-4)GlcNAc(b1-2)Man(a1-3)]Man(b1-4)GlcNAc(b1-4)[Fuc(a1-6)]GlcNAc
# Procedure, shortened: as §1
# [13] = biological target: Gal(b1-4)GlcNAc(b1-3)Gal(b1-3)GlcNAc
# Procedure, shortened: as §1
# [14] = biological target: Gal(b1-4)GlcNAc(b1-3)Gal(b1-4)GlcNAc(b1-2)Man(a1-3)[Gal(b1-4)GlcNAc(b1-3)Gal(b1-4)GlcNAc(b1-2)Man(a1-6)]Man(b1-4)GlcNAc(b1-4)[Fuc(a1-6)]GlcNAc
# Procedure, shortened: as §1
# [15] = biological target: Gal(b1-4)GlcNAc(b1-3)Gal(b1-4)GlcNAc(b1-3)Gal(b1-4)GlcNAc(b1-3)Gal(b1-4)GlcNAc(b1-2)Man(a1-3)[Gal(b1-4)GlcNAc(b1-3)Gal(b1-4)GlcNAc(b1-3)Gal(b1-4)GlcNAc(b1-3)Gal(b1-4)GlcNAc(b1-2)Man(a1-6)]Man(b1-4)GlcNAc(b1-4)[Fuc(a1-6)]GlcNAc
# Procedure, shortened: as §1
# [16] = biological target: Gal(b1-4)GlcNAc(b1-3)Gal(b1-4)GlcNAc(b1-3)Gal(b1-4)GlcNAc(b1-3)Gal(b1-4)GlcNAc(b1-3)Gal(b1-4)GlcNAc(b1-2)Man(a1-3)[Gal(b1-4)GlcNAc(b1-3)Gal(b1-4)GlcNAc(b1-3)Gal(b1-4)GlcNAc(b1-3)Gal(b1-4)GlcNAc(b1-3)Gal(b1-4)GlcNAc(b1-2)Man(a1-6)]Man(b1-4)GlcNAc(b1-4)GlcNAc
# Procedure, shortened: as §1
# Gal3S(b1-3)GalNAc = biological target: Gal3S(b1-3)GalNAc
# Procedure, shortened: as §1
# Gal3S(b1-4)Glc = biological target: Gal3S(b1-4)Glc
# Procedure, shortened: as §1
# Gal3S(b1-4)Glc6S = biological target: Gal3S(b1-4)Glc6S
# Procedure, shortened: as §1
# Gal3S6S(b1-4)GlcNAc = biological target: Gal3S6S(b1-4)GlcNAc
# Procedure, shortened: as §1
# Glc(a1-4)Glc = biological target: Glc(a1-4)Glc
# Procedure, shortened: as §1
# GlcNAc(b1-3)Fuc = biological target: GlcNAc(b1-3)Fuc
# Procedure, shortened: as §1
# [17] = biological target: GlcNAc(b1-4)Gal(b1-4)GlcNAc
# Procedure, shortened: as §1
# Kdn(a2-3)Gal(b1-4)Glc = biological target: Kdn(a2-3)Gal(b1-4)Glc
# Procedure, shortened: as §1
# Kdn(a2-3)Gal(b1-4)GlcNAc = biological target: Kdn(a2-3)Gal(b1-4)GlcNAc
# Procedure, shortened: as §1
# [18] = biological target: Kdn(a2-3)Gal(b1-4)[Fuc(a1-3)]GlcNAc
# Procedure, shortened: as §1
# [19] = biological target: Man(a1-2)Man(a1-2)Man(a1-3)Man
# Procedure, shortened: as §1
# [20] = biological target: Man(a1-3)[Man(a1-6)]Man(b1-4)GlcNAc(b1-4)[Fuc(a1-6)]GlcNAc
# Procedure, shortened: as §1
# Neu5Ac(a2-3)Gal = biological target: Neu5Ac(a2-3)Gal
# Procedure, shortened: as §1
# [21] = biological target: Neu5Ac(a2-3)Gal(b1-4)GlcNAc(b1-2)[Neu5Ac(a2-3)Gal(b1-4)GlcNAc(b1-6)]Man(a1-6)[Neu5Ac(a2-3)Gal(b1-4)GlcNAc(b1-2)Man(a1-3)]Man(b1-4)GlcNAc(b1-4)GlcNAc
# Procedure, shortened: as §1
# [22] = biological target: Neu5Ac(a2-3)Gal(b1-4)GlcNAc(b1-3)Gal(b1-4)GlcNAc
# Procedure, shortened: as §1
# [23] = biological target: Neu5Ac(a2-3)Gal(b1-4)GlcNAc(b1-3)Gal(b1-4)GlcNAc(b1-2)Man(a1-3)[Neu5Ac(a2-3)Gal(b1-4)GlcNAc(b1-3)Gal(b1-4)GlcNAc(b1-2)Man(a1-6)]Man(b1-4)GlcNAc(b1-4)GlcNAc
# Procedure, shortened: as §1
# [24] = biological target: Neu5Ac(a2-3)Gal(b1-4)[Fuc(a1-3)]GlcNAc(b1-2)Man
# Procedure, shortened: as §1
# Neu5Ac(a2-3)GalNAc = biological target: Neu5Ac(a2-3)GalNAc
# Procedure, shortened: as §1
# [25] = biological target: Neu5Ac(a2-6)Gal(b1-4)GlcNAc
# Procedure, shortened: as §1
# [26] = biological target: Neu5Ac(a2-6)Gal(b1-4)GlcNAc(b1-2)Man(a1-6)Man(b1-4)GlcNAc(b1-4)GlcNAc
# Procedure, shortened: as §1
# [27] = biological target: Neu5Ac(a2-6)Gal(b1-4)GlcNAc(b1-2)Man(a1-6)[Man(a1-3)]Man(b1-4)GlcNAc(b1-4)GlcNAc
# Procedure, shortened: as §1
# [28] = biological target: Neu5Ac(a2-6)Gal(b1-4)GlcNAc(b1-3)Gal(b1-4)[Fuc(a1-3)]GlcNAc(b1-3)Gal(b1-4)[Fuc(a1-3)]GlcNAc
# Procedure, shortened: as §1
# [29] = biological target: Neu5Ac(a2-8)Neu5Ac(a2-8)Neu5Ac
# Procedure, shortened: as §1
# [30] = biological target: Neu5Ac9Ac(a2-3)Gal(b1-3)GlcNAc
# Procedure, shortened: as §1
# [31] = biological target: Neu5Ac9Ac(a2-6)Gal(b1-4)GlcNAc
# Procedure, shortened: as §1
# Neu5Gc(a2-3)Gal(b1-4)Glc = biological target: Neu5Gc(a2-3)Gal(b1-4)Glc
# Procedure, shortened: as §1
binder,measurement,setting,value
B1,glycan array binding signal (z-score),[1],-0.156
same,glycan array binding signal (z-score),[2],-0.162
same,glycan array binding signal (z-score),[3],1.88
same,glycan array binding signal (z-score),[4],-0.235
same,glycan array binding signal (z-score),[5],-0.161
same,glycan array binding signal (z-score),Gal(a1-3)Gal(b1-3)GlcNAc,12.1
same,glycan array binding signal (z-score),[6],-0.211
same,glycan array binding signal (z-score),Gal(a1-4)Gal(b1-4)GlcNAc,-0.161
same,glycan array binding signal (z-score),Gal(a1-4)GlcNAc,1.22
same,glycan array binding signal (z-score),Gal(b1-2)Gal,1.49
same,glycan array binding signal (z-score),Gal(b1-3)Gal,-0.262
same,glycan array binding signal (z-score),Gal(b1-3)Gal(b1-4)GlcNAc,-0.236
same,glycan array binding signal (z-score),[7],-0.181
same,glycan array binding signal (z-score),[8],-0.117
same,glycan array binding signal (z-score),[9],0.007
same,glycan array binding signal (z-score),[10],-0.233
same,glycan array binding signal (z-score),[11],-0.254
same,glycan array binding signal (z-score),[12],-0.222
same,glycan array binding signal (z-score),[13],-0.084
same,glycan array binding signal (z-score),[14],1.44
same,glycan array binding signal (z-score),[15],1.2
same,glycan array binding signal (z-score),[16],-0.072
same,glycan array binding signal (z-score),Gal3S(b1-3)GalNAc,0.678
same,glycan array binding signal (z-score),Gal3S(b1-4)Glc,3.41
same,glycan array binding signal (z-score),Gal3S(b1-4)Glc6S,1.24
same,glycan array binding signal (z-score),Gal3S6S(b1-4)GlcNAc,-0.201
same,glycan array binding signal (z-score),Glc(a1-4)Glc,-0.054
same,glycan array binding signal (z-score),GlcNAc(b1-3)Fuc,-0.089
same,glycan array binding signal (z-score),[17],-0.232
same,glycan array binding signal (z-score),Kdn(a2-3)Gal(b1-4)Glc,-0.172
same,glycan array binding signal (z-score),Kdn(a2-3)Gal(b1-4)GlcNAc,-0.204
same,glycan array binding signal (z-score),[18],0.919
same,glycan array binding signal (z-score),[19],-0.247
same,glycan array binding signal (z-score),[20],-0.274
same,glycan array binding signal (z-score),Neu5Ac(a2-3)Gal,-0.168
same,glycan array binding signal (z-score),[21],-0.056
same,glycan array binding signal (z-score),[22],-0.084
same,glycan array binding signal (z-score),[23],-0.025
same,glycan array binding signal (z-score),[24],-0.222
same,glycan array binding signal (z-score),Neu5Ac(a2-3)GalNAc,1.09
same,glycan array binding signal (z-score),[25],-0.197
same,glycan array binding signal (z-score),[26],-0.179
same,glycan array binding signal (z-score),[27],-0.197
same,glycan array binding signal (z-score),[28],-0.193
same,glycan array binding signal (z-score),[29],-0.239
same,glycan array binding signal (z-score),[30],0.957
same,glycan array binding signal (z-score),[31],-0.19
same,glycan array binding signal (z-score),Neu5Gc(a2-3)Gal(b1-4)Glc,-0.194
